Experimental findings from paper PMC11006913 are described below.

Residue numbers refer to the chain shown, from its start.

Among the targets are HOXB6 (Homo sapiens, UniProt P17509 132-218, K202E); ALX1 (Homo sapiens, UniProt Q15699 118-204, L144V); HESX1 (Homo sapiens, UniProt Q9UBX0 95-180, F115L).
Experiment in all cases: PBM; 200 nM protein, PBS
Conditions in all cases: dsDNA, one strand shown

Test [1] concerns the target HOXB9 (Homo sapiens, UniProt P17482 171-250, T197M).
Test [2] has as its target HOXC10 (Homo sapiens, UniProt Q9NYD6 254-340).
The target in test [3] is ALX4 (Homo sapiens, UniProt Q9H161 200-286, Q225E).
Chain of ALX4 (Homo sapiens, UniProt Q9H161 200-286, Q225E) (Q9H161 200-286 Q225E): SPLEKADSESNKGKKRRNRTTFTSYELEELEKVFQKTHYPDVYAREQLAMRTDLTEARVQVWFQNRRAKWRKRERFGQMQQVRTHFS
Test [4] deals with HOXB9 (Homo sapiens, UniProt P17482 171-250).
Chain of HOXB9 (Homo sapiens, UniProt P17482 171-250) (P17482 171-250): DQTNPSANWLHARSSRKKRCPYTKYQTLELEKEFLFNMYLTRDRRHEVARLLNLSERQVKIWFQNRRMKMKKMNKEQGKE
The target in test [5] is HOXD13 (Homo sapiens, UniProt P35453 263-343, T313R).
Chain of HOXD13 (Homo sapiens, UniProt P35453 263-343, T313R) (P35453 263-343 T313R): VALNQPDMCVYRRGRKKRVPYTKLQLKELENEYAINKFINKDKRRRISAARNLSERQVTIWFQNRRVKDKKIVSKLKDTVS
Test [6] deals with HOXD13 (Homo sapiens, UniProt P35453 263-343).
Chain of HOXD13 (Homo sapiens, UniProt P35453 263-343) (P35453 263-343): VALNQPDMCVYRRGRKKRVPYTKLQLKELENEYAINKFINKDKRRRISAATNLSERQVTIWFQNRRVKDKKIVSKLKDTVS
Test [7] concerns the target HOXC10 (Homo sapiens, UniProt Q9NYD6 254-340, K271E).
Test [8] deals with HOXD13 (Homo sapiens, UniProt P35453 263-343, T313A).
Chain of HOXD13 (Homo sapiens, UniProt P35453 263-343, T313A) (P35453 263-343 T313A): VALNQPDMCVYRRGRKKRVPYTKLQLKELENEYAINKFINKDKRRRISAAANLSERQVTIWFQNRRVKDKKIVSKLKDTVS
Test [9] addresses HOXB9 (Homo sapiens, UniProt P17482 171-250, R186Q).
The target of test [10] is HOXC9 (Homo sapiens, UniProt P31274 178-260, R222W).
Chain of HOXC9 (Homo sapiens, UniProt P31274 178-260, R222W) (P31274 178-260 R222W): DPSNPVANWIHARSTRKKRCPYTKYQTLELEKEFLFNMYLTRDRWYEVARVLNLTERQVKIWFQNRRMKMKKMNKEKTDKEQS
The target of test [11] is NKX3-2 (Homo sapiens, UniProt P78367 192-278, P234S).
Chain of NKX3-2 (Homo sapiens, UniProt P78367 192-278, P234S) (P78367 192-278 P234S): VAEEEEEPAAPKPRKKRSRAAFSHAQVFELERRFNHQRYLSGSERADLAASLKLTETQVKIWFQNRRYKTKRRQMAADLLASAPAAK
Test [12] addresses NKX3-2 (Homo sapiens, UniProt P78367 192-278).
The target in test [13] is HOXC9 (Homo sapiens, UniProt P31274 178-260, K195R).
Chain of HOXC9 (Homo sapiens, UniProt P31274 178-260, K195R) (P31274 178-260 K195R): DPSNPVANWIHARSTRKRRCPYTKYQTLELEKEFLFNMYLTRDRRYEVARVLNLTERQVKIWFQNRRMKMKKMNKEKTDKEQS
Test [14] deals with HOXC9 (Homo sapiens, UniProt P31274 178-260).
Chain of HOXC9 (Homo sapiens, UniProt P31274 178-260) (P31274 178-260): as the sequence (P31274 178-260 R222W) above, with W45R counted along it
The target of test [15] is HOXC9 (Homo sapiens, UniProt P31274 178-260, R193K).
Chain of HOXC9 (Homo sapiens, UniProt P31274 178-260, R193K) (P31274 178-260 R193K): as the sequence (P31274 178-260 R222W) above, with R16K, W45R counted along it
Test [16] concerns the target ALX4 (Homo sapiens, UniProt Q9H161 200-286).
Test [17] addresses T1, PAX4 (Homo sapiens, UniProt O43316 9-242, R200K).
T1 sequence: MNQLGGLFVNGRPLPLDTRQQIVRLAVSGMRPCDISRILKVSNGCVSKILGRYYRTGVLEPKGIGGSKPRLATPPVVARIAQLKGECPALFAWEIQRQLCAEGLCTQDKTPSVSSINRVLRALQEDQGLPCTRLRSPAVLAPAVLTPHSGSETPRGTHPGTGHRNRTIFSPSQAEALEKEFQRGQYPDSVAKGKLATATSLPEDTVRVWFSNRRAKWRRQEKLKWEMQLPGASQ

The target in test [18] is PRRX1 (Homo sapiens, UniProt P54821 80-166, F113S).
Chain of PRRX1 (Homo sapiens, UniProt P54821 80-166, F113S) (P54821 80-166 F113S): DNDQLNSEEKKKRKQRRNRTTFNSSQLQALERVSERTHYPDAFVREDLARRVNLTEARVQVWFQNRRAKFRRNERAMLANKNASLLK
Test [19] concerns the target T2, PAX4 (Homo sapiens, UniProt O43316 9-242).
T2 sequence: T1 sequence with K192R

Test [20] deals with ALX3 (Homo sapiens, UniProt O95076 139-225, N203Q).
Chain of ALX3 (Homo sapiens, UniProt O95076 139-225, N203Q) (O95076 139-225 N203Q): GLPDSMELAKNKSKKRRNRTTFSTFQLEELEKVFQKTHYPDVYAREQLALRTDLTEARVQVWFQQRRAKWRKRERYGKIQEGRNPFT
The target of test [21] is T3, PAX4 (Homo sapiens, UniProt O43316 9-242, R200Q).
T3 sequence: T1 sequence with K192Q

Test [22] concerns the target T4, PAX4 (Homo sapiens, UniProt O43316 9-242, F177V).
T4 sequence: T1 sequence with F169V, K192R

In test [23] the target is ALX3 (Homo sapiens, UniProt O95076 139-225).
Chain of ALX3 (Homo sapiens, UniProt O95076 139-225) (O95076 139-225): as the sequence (O95076 139-225 N203Q) above, with Q65N counted along it
Test [24] concerns the target T5, PAX4 (Homo sapiens, UniProt O43316 9-242, F177Y).
T5 sequence: T1 sequence with F169Y, K192R

Test [25] concerns the target ALX3 (Homo sapiens, UniProt O95076 139-225, L168Q).
Test [26] has as its target ALX3 (Homo sapiens, UniProt O95076 139-225, L168V).
For test [27], the target named is T6, PAX4 (Homo sapiens, UniProt O43316 9-242, R227W).
T6 sequence: T1 sequence with K192R, R219W

The target of test [28] is ALX3 (Homo sapiens, UniProt O95076 139-225, N203S).
Chain of ALX3 (Homo sapiens, UniProt O95076 139-225, N203S) (O95076 139-225 N203S): as the sequence (O95076 139-225 N203Q) above, with Q65S counted along it
For test [29], the target named is PRRX1 (Homo sapiens, UniProt P54821 80-166).
Chain of PRRX1 (Homo sapiens, UniProt P54821 80-166) (P54821 80-166): as the sequence (P54821 80-166 F113S) above, with S34F counted along it

Chain of HOXB9 (Homo sapiens, UniProt P17482 171-250, T197M) (P17482 171-250 T197M): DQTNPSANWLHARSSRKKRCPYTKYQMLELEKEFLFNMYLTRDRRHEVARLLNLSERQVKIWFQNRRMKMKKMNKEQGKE
Chain of HOXB9 (Homo sapiens, UniProt P17482 171-250, R186Q) (P17482 171-250 R186Q): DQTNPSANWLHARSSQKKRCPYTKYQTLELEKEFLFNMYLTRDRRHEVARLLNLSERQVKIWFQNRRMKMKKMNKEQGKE
Chain of HOXC10 (Homo sapiens, UniProt Q9NYD6 254-340, K271E) (Q9NYD6 254-340 K271E): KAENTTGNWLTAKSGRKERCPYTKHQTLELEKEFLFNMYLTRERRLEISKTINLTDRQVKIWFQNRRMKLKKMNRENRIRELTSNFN
Chain of HOXC10 (Homo sapiens, UniProt Q9NYD6 254-340) (Q9NYD6 254-340): as the sequence (Q9NYD6 254-340 K271E) above, with E18K counted along it
Chain of NKX3-2 (Homo sapiens, UniProt P78367 192-278) (P78367 192-278): as the sequence (P78367 192-278 P234S) above, with S43P counted along it
Chain of ALX4 (Homo sapiens, UniProt Q9H161 200-286) (Q9H161 200-286): as the sequence (Q9H161 200-286 Q225E) above, with E26Q counted along it
Chain of ALX3 (Homo sapiens, UniProt O95076 139-225, L168V) (O95076 139-225 L168V): as the sequence (O95076 139-225 N203Q) above, with L30V, Q65N counted along it
Chain of ALX1 (Q15699 118-204 L144V): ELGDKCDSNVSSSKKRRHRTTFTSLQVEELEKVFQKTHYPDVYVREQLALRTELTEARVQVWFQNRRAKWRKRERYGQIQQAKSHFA
Chain of HOXB6 (P17509 132-218 K202E): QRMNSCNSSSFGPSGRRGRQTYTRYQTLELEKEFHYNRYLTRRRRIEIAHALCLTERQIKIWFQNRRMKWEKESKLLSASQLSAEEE
Chain of ALX3 (Homo sapiens, UniProt O95076 139-225, L168Q) (O95076 139-225 L168Q): as the sequence (O95076 139-225 N203Q) above, with L30Q, Q65N counted along it
Chain of HESX1 (Q9UBX0 95-180 F115L): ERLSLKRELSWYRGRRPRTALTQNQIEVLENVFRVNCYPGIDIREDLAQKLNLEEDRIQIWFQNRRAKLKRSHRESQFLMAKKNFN

As for TCAATAAA, the binding signal in the test with HOXB9 [1] is 9.75 upbm affinity estimate (log intensity, higher = more binding, comparable within an allelic series); with HOXC10 [2], 12.2 upbm affinity estimate (log intensity, higher = more binding, comparable within an allelic series); with ALX4 [3] it was 11.2 upbm affinity estimate (log intensity, higher = more binding, comparable within an allelic series); with HOXB9 [4] it was 11.8 upbm affinity estimate (log intensity, higher = more binding, comparable within an allelic series); with HOXD13 [5], 11 upbm affinity estimate (log intensity, higher = more binding, comparable within an allelic series); with HOXD13 [6] it was 12 upbm affinity estimate (log intensity, higher = more binding, comparable within an allelic series). For the same sequence, the binding signal with HOXC10 [7] was 11.6 upbm affinity estimate (log intensity, higher = more binding, comparable within an allelic series); with HOXD13 [8], 11.7 upbm affinity estimate (log intensity, higher = more binding, comparable within an allelic series); in the test with HOXB9 [9] it was 11.5 upbm affinity estimate (log intensity, higher = more binding, comparable within an allelic series); with HOXC9 [10], 11.3 upbm affinity estimate (log intensity, higher = more binding, comparable within an allelic series).

Take GGCAGACC: the binding signal in the test with HOXB9 [1] is 8.55 upbm affinity estimate (log intensity, higher = more binding, comparable within an allelic series); with HOXC10 [2] it was 10.1 upbm affinity estimate (log intensity, higher = more binding, comparable within an allelic series); with HOXB9 [4], 8.57 upbm affinity estimate (log intensity, higher = more binding, comparable within an allelic series); in the test with HOXC10 [7] it was 10.1 upbm affinity estimate (log intensity, higher = more binding, comparable within an allelic series); with HOXB9 [9], 8.65 upbm affinity estimate (log intensity, higher = more binding, comparable within an allelic series); with NKX3-2 [11] it was 10.4 upbm affinity estimate (log intensity, higher = more binding, comparable within an allelic series). The binding signal with NKX3-2 [12] was 10.3 upbm affinity estimate (log intensity, higher = more binding, comparable within an allelic series).

For CCATAAAC, the binding signal was 9.33 upbm affinity estimate (log intensity, higher = more binding, comparable within an allelic series) with HOXB9 [1]; 12.4 upbm affinity estimate (log intensity, higher = more binding, comparable within an allelic series) in the test with HOXC9 [13]; 11.8 upbm affinity estimate (log intensity, higher = more binding, comparable within an allelic series) with HOXB9 [4]; 12.6 upbm affinity estimate (log intensity, higher = more binding, comparable within an allelic series) with HOXC9 [14]; 10.8 upbm affinity estimate (log intensity, higher = more binding, comparable within an allelic series) with HOXD13 [5]; 12.5 upbm affinity estimate (log intensity, higher = more binding, comparable within an allelic series) with HOXC9 [15]. Also, the binding signal with HOXD13 [6] is 12.1 upbm affinity estimate (log intensity, higher = more binding, comparable within an allelic series); in the test with HOXC10 [7], 11.3 upbm affinity estimate (log intensity, higher = more binding, comparable within an allelic series); with HOXD13 [8] it was 11.8 upbm affinity estimate (log intensity, higher = more binding, comparable within an allelic series); in the test with HOXB9 [9], 11.5 upbm affinity estimate (log intensity, higher = more binding, comparable within an allelic series); with HOXC9 [10], 10.8 upbm affinity estimate (log intensity, higher = more binding, comparable within an allelic series).

Regarding ATAAAATG, the binding signal in the test with HOXB9 [1] is 9.81 upbm affinity estimate (log intensity, higher = more binding, comparable within an allelic series); with HOXC9 [13] it was 12.5 upbm affinity estimate (log intensity, higher = more binding, comparable within an allelic series); with HOXB9 [4], 11.7 upbm affinity estimate (log intensity, higher = more binding, comparable within an allelic series); with HOXC9 [14], 12.6 upbm affinity estimate (log intensity, higher = more binding, comparable within an allelic series); in the test with HOXC9 [15], 12.6 upbm affinity estimate (log intensity, higher = more binding, comparable within an allelic series); with HOXB9 [9], 11.6 upbm affinity estimate (log intensity, higher = more binding, comparable within an allelic series). Also, in the test with HOXC9 [10], the binding signal was 11 upbm affinity estimate (log intensity, higher = more binding, comparable within an allelic series).

As for ATAAATTA, the binding signal with HOXB9 [1] was 9.96 upbm affinity estimate (log intensity, higher = more binding, comparable within an allelic series); with ALX4 [16] it was 13.6 upbm affinity estimate (log intensity, higher = more binding, comparable within an allelic series); with PAX4 [17], 11.7 upbm affinity estimate (log intensity, higher = more binding, comparable within an allelic series); with PRRX1 [18], 11.2 upbm affinity estimate (log intensity, higher = more binding, comparable within an allelic series); with PAX4 [19] it was 12.2 upbm affinity estimate (log intensity, higher = more binding, comparable within an allelic series); with HOXB6, 10 upbm affinity estimate (log intensity, higher = more binding, comparable within an allelic series). Besides, the binding signal with ALX4 [3] was 12.6 upbm affinity estimate (log intensity, higher = more binding, comparable within an allelic series); in the test with ALX1 it was 11.4 upbm affinity estimate (log intensity, higher = more binding, comparable within an allelic series); with ALX3 [20] it was 8.61 upbm affinity estimate (log intensity, higher = more binding, comparable within an allelic series); in the test with PAX4 [21], 11.8 upbm affinity estimate (log intensity, higher = more binding, comparable within an allelic series); in the test with PAX4 [22], 10.7 upbm affinity estimate (log intensity, higher = more binding, comparable within an allelic series); in the test with ALX3 [23], 12.3 upbm affinity estimate (log intensity, higher = more binding, comparable within an allelic series). For the same sequence, the binding signal is 11 upbm affinity estimate (log intensity, higher = more binding, comparable within an allelic series) in the test with PAX4 [24]; 10.2 upbm affinity estimate (log intensity, higher = more binding, comparable within an allelic series) with ALX3 [25]; 11 upbm affinity estimate (log intensity, higher = more binding, comparable within an allelic series) with HOXC9 [10]; 9.72 upbm affinity estimate (log intensity, higher = more binding, comparable within an allelic series) with ALX3 [26]; 7.82 upbm affinity estimate (log intensity, higher = more binding, comparable within an allelic series) with HESX1; 11 upbm affinity estimate (log intensity, higher = more binding, comparable within an allelic series) with PAX4 [27]. The binding signal is 8.71 upbm affinity estimate (log intensity, higher = more binding, comparable within an allelic series) with ALX3 [28] and 13.3 upbm affinity estimate (log intensity, higher = more binding, comparable within an allelic series) in the test with PRRX1 [29].
